# Laboratory results from PubChem BioAssay AID540351 (The Scripps Research Institute Molecular Screening Center, 2011).
# A number with no mark means an inactive call. The rule behind the calls is not given here.
# Test system: Rolipram
# Test: selectivity profiling over binding targets, CYP450 – biochemical, Ricerca HitProfilingScreen, selectivity assay for S1P3 agonist project, profiling panel (AID 540351)
# Details: Ricerca receptor/enzyme binding panel plus CYP450, at 30 µM, hits give high values
smiles,measurement,value
O=C(c1cc(C2CC2)on1)N(C1CCCCC1)C1CCCCC1,inhibition,18%
